Laboratory results taken from PubChem BioAssay AID485317 (Broad Institute, 2010).
Hit rate of the full screen: of about 290,000 compounds, about 11,000 (3.8%) were called active. Only a selection was taken, and actives are over-represented in it overall. Unmarked numbers belong to inactive results.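 Rule for the calls: active = mean replicate inhibition above about 79%, with every replicate also reaching it (limit read from the data); inconclusive = only one of the two criteria met; inactive = mean below limit and not every replicate reaching it.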

What follows are compounds tested against FAD-linked sulfhydryl oxidase ALR (Homo sapiens) (UniProt P55789) (assay: ALR-catalysed DTT oxidation blockers – biochemical, H2O2 detection, HRP-luminol luminescence, single point, primary screen (AID 485317)). Conditions: purified ALR, hits give high values, concentration not given here.
Sequence of FAD-linked sulfhydryl oxidase ALR (Homo sapiens) (P55789 whole entry, looked up): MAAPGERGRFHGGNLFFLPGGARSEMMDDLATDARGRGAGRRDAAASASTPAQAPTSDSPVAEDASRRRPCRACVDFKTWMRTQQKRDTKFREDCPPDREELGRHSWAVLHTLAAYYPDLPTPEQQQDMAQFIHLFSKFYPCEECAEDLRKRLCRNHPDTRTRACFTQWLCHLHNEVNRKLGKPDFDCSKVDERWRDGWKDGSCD

Structure (SMILES) | inhibition
Cc1ccc2nc(-c3cccc(Br)c3)cc(C(=O)Nn3cnnc3)c2c1 | 1.88%
O=C(NCC1CCCO1)c1cc(-c2ccccc2)nc2ccccc12 (configuration not stated) | -3.93%
CCC(C)NC(=O)c1ccc(NC(=O)CC2SC(N3CCCCC3)=NC2=O)cc1 (configuration not stated) | -5.35%
CCOC(=O)c1ccc(-n2c(CCC(=O)O)ccc2-c2ccccc2)cc1 | 6.43%
CCCC(=O)N1c2ccc(-c3csc(N)n3)cc2CC1C (configuration not stated) | 98.9% (active)
Cc1ccc(-c2nc(CS(=O)(=O)CC(=O)NCc3ccc4c(c3)OCO4)c(C)o2)cc1 | -0.75%
CN1C(=O)c2ccc(NC(=O)c3c(F)c(F)c(F)c(F)c3F)cc2C1=O | -3.79%
Cc1ccc2nc(NC(=O)C3CSC4(C)CCC(=O)N34)sc2c1 (configuration not stated) | -0.552%
CCOc1ncccc1C(=O)OCC(=O)c1c[nH]c2ccccc12 | 16.6%
COc1cc(/C=C/C(=O)OCC(=O)NC2CC2)cc(OC)c1OC | -0.461%
COc1cc(C(=S)NCc2ccccc2)cc(Br)c1O | 88.4% (active)
O=C(CN1C(=O)NC2(CCOc3ccccc32)C1=O)Nc1cccc([N+](=O)[O-])c1 (configuration not stated) | 13.9%
CCN(CC)c1ccc2c(Nc3ccccc3)c(C=O)c(=O)oc2c1 | 1.6%
COc1ccccc1-c1nn(Cc2ccccc2)cc1C(=O)N1CCN(c2ncccn2)CC1 | 1.87%
O=C(CSc1nnc(-c2cccnc2)n1Cc1ccco1)c1ccc(Cl)cc1 | 54.6%
CC(C)(C)OC(=O)CNC(=O)c1[nH]cnc1C(=O)N[C@@H](CCCCN)C(=O)OC(C)(C)C | 2.52%
COc1ccc(-c2csc(Cc3nc(O)cs3)n2)cc1 | 86.8% (active)
COc1ccc(OC)c(NC(=O)COC(=O)Cc2ccsc2)c1 | -0.814%
O=S(=O)(c1ccc(F)cc1)N1CCN=C1SCc1cccc(F)c1 | -6.25%
COc1ccc(S(=O)(=O)N(C)C[C@H]2Oc3ccc(NS(=O)(=O)c4cccs4)cc3CC(=O)N([C@H](C)CO)C[C@H]2C)cc1 | -0.0995%
O=[N+]([O-])c1cccc(Nc2c3ccccc3nc3ccccc23)c1 | -6.1%

Structure (SMILES) | inhibition
CCOC(=O)N1CCN(C(=O)CSc2nc(=O)n3cccc(C)c3n2)CC1 | 1.32%
CN(C)C(=O)CSc1n[nH]c(-c2ccco2)n1 | -5.75%
C=CC[C@H](CC(=O)N(CCO)Cc1ccccc1)C(=O)N[C@@H](COC(=O)[C@@H](CC=C)Cc1ccc(F)cc1)Cc1ccccc1 | -4.83%
Cc1cc(C)cc(OCc2nnc(SCC(=O)Nc3ccccc3)o2)c1 | 5.24%
O=C(Nc1cc(S(=O)(=O)Nc2ccc(Cl)cc2)ccc1O)c1ccc(F)cc1F | -4.12%
Cc1ccc(S(=O)(=O)c2ccc(Oc3ccccc3)cc2)cc1 | -8.5%
CCCN(CC(=O)NC(=O)NC1CCCCC1)CC(=O)Nc1cc(Cl)ccc1Cl | -2.78%
CCOC(=O)N1CCN(C(=O)c2ccc(S(=O)(=O)c3ccc(C)cc3)c(NC(C)=O)c2)CC1 | 4.26%
CC(C)c1ccc(NC(=O)COC(=O)c2ccc(CN3CCCC3=O)cc2)cc1 | -43.2%
O=C(Cn1cnc2ccccc2c1=O)NNC(=O)c1ccccc1F | 29.2%
CC(=O)C(CC(=O)N1CCCC1)C(=O)Nc1ccc(Cl)cc1 (configuration not stated) | 23.9%
COc1ccc(-c2nnc(SCC(=O)c3ccc4c(c3)OCCO4)o2)cc1 | 4.53%
Cc1ccc(NC2(C#N)C(=O)Nc3ccccc32)cc1 (configuration not stated) | 97.6% (active)
Cc1[nH]n(-c2ccc([N+](=O)[O-])cc2)c(=O)c1C=NCCN1CCN(C(=O)c2ccccc2F)CC1 | -0.584%
CCOc1ccccc1N=C1NC(=O)CS1 | -4.82%
O=C1CSC(=S)N1c1ccc(Cl)c(Cl)c1 | 38.1%
CCOc1cc(C(=S)N2CCOCC2)ccc1O | 2.75%
Brc1ccc(CSc2ccc(-c3ccco3)nn2)cc1 | 98.2% (active)
C/C(=N\NC(=O)c1cccc(N2CCCC2=O)c1)c1ccc(N)cc1 | 99.1% (active)
Cc1cc(NC(=O)CSc2nc3ccccc3n2CC(C)C)no1 | -5.8%
CCCCC(CC)CNC(=O)CCCCn1c(=O)[nH]c2ccsc2c1=O (configuration not stated) | -6.66%

Structure (SMILES) | inhibition
OCCCNc1nc(-c2ccccc2)c2cc(Cl)ccc2n1 | -2.06%
OC(COCc1ccco1)CN1CCN(c2ccccc2)CC1 (configuration not stated) | 74.6%
Cc1ccn2c(=O)nc(SCC(=O)NCc3ccc4c(c3)OCO4)nc2c1 | -1.9%
CCCCNC(=O)Nc1c(C)cc(SC#N)cc1C | 96.7% (active)
Nc1nc(SCC(=O)Nc2ccc(Cl)cc2C(F)(F)F)n[nH]1 | 0.457%
CN(CC(=O)Nc1ccccc1Cl)C(=O)c1ccccc1SCC(=O)N1CCCC1 | -3.42%
CC(C)(C)OC(=O)C[C@@H]1C/C=C\C[C@@H](CC(=O)N[C@H](CO)Cc2ccccc2)C(=O)NC[C@@H](c2ccccc2)OC1=O | -0.924%
CCCS(=O)(=O)Nc1ccc(-c2cn3c(n2)SCC3)cc1 | 4.68%
CNS(=O)(=O)c1cccc(C(=O)OCCCC(=O)c2ccccc2)c1 | 1.28%
CCNC(=S)N1CCN(S(=O)(=O)c2ccc(Cl)s2)CC1 | -2.01%
CCCCNC(=O)N(O)C1N(/N=C/c2ccc(N(C)C)cc2)C(=S)SC1(C)C (configuration not stated) | 98.8% (active)
CCn1c(SCC(=O)Nc2ccc(OC)c(OC)c2)nnc1-c1c[nH]c2ccccc12 | -15.3%
Clc1ccccc1SCc1nc2ccccc2[nH]1 | -0.577%
CCCc1cc(-c2n[nH]c(=S)n2CC)c2ccccc2n1 | -9.51%
Cc1ccc(S(=O)(=O)NC[C@H]2O[C@@H](n3cnc4c(N)ncnc43)[C@H](O)[C@@H]2O)s1 | 1.77%
C=CC[C@@H](CC(=O)N[C@H](CO)Cc1ccccc1)C(=O)N[C@@H](COC(=O)[C@@H](CC=C)Cc1ccc(F)cc1)Cc1c[nH]c2ccccc12 | 10.3%
O=c1[nH]c(-c2ccccc2)c(-c2ccccc2)[nH]1 | 98.6% (active)
COc1ccc(-c2cc(C(=O)N/N=C/c3cccnc3)c3ccccc3n2)c(OC)c1 | 0.831%
CC(C)(C)C(=O)OCc1nc(-c2ccc(O)c(O)c2)cs1 | 99.4% (active)
Cc1cs/c(=N\N=C\c2ccc(O)cc2)n1Cc1ccco1 | 98.6% (active)
